Inconclusive results are not listed. Active and inactive are the calls of the source. Calls come from the whole dose curve; as a rule, active = well fitted inhibition curve with a large enough effect; inconclusive = small, poorly fitted or top-dose-only effect; inactive = flat fitted curve, though single readings scatter.
The molecules below were run against Tyrosine-protein phosphatase non-receptor type substrate 1 (Homo sapiens) + Leukocyte surface antigen CD47 (Homo sapiens) (UniProt P78324+Q08722) (assay: CD47-SIRPalpha protein protein interaction - Alpha assay qHTS validation (AID 1347059;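 note: bead proximity luminescence from CD47 binding SIRPalpha after compound preincubation with SIRPalpha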)). Details: AlphaScreen CD47-His/biotin-SIRPalpha binding, LOPAC; series mostly up to 38.3 µM.
Text: SIRPalpha is a myeloid cell expressed immunomodulatory receptor that binds the tumor expressed immune checkpoint CD47. Therapeutic disruption of this interaction leads to immune-mediated tumor rejection. This assay was used to quantitate CD47-SIRPalpha binding biochemically and evaluate chemical libraries for novel CD47-SIRPalpha inhibitors. To recapitulate the biological interaction of CD47 and SIRPalpha, we designed expression constructs to produce their recombinant, soluble, extracellular interaction domains. CD47 was produced with an N-terminal 6His tag. SIRPalpha was produced with an N-terminal Avi-Tag for site-specific biotin incorporation. The CD47-SIRPalpha interaction was measured by AlphaScreen using affinity tag linked reagents (Ni-NTA acceptor bead and streptavidin donor bead). SIRPalpha without biotin incorporation was used as a positive control inhibitor.
PROTOCOL TABLE (as described by Miller, T. et al. 2019)
SEQUENCE No. (e.g., 1, 2, 3, etc.); […] (e.g., Cells, Incubation, Reagent, etc.); VALUE and DESCRIPTION.
1a. Reagent. 2 uL SIRPalpha-biotin (25 nM) added to respective wells in Assay buffer; white/solid bottom high base, med bind 1536-well plates (Greiner 789075)
1b. Reagent. 2 uL Assay buffer negative control for background fluorescence
2. Reagent. 23 nL library compounds (7-pt, 1:4 intraplate titration series) or DMSO control transferred by Pin Tool
3. Centrifuge. Centrifuge plate for 30 s at 1000 RPM
4. Incubation.#Incubate reagents at room temperature for 30 min, protected from light
5. Reagent. 2 uL CD47-His (12.5 nM) in Assay buffer
6. Centrifuge. Centrifuge plate for 30 s at 1000 RPM
7. Incubation.#Incubate reagents at room temperature for 30 min, protected from light
8. Reagent. 1 uL Ni-NTA beads (10 ug/mL) added to respective wells
9. Reagent. 1 uL SAV beads (10 ug/mL) added to respective wells
10. Centrifuge. Centrifuge plate for 30 s at 1000 RPM
11. Incubation. Incubate reagents at room temperature for 30 min, protected from light
12. Detector. Measure AlphaScree n on EnVision (1536A1 aperture)
Where possible, perform Donor bead dilution and addition away from direct sunlight or with bright overhead lights turned off (<100 lux, similar to hallway lighting). Lighting should still be bright enough to allow accurate pipetting.
1. Assay buffer composition.#Phosphate buffered saline (PBS; 10 mM Phosphate, 137 mM NaCl, and 2.7 mM KCl; pH 7.4), 0.05% IGEPAL CA-630
2. 23nL of […] library compounds (7 plates) or DMSO vehicle control transferred to 9 Greiner white/solid bottom high base, TC plates in 7 interplate 1:5 titrations (see Yasgar, A. et al. 2008) with Pintool. Two of the 9 plates are DMSO-only in compound field at beginning and end of compound library-treated plates.
12. Aperture = 1536 plate HTS AlphaScreen; plate-detector distance = 0; Total measurement time = 240; Ex. time = 80 ms (33%); Afterglow CT1 corr. factor = 0; Glow CT2 corr. factor = 0; Bleach CT3 corr. factor = 0; Ref. signal= 417733; Ref. AD gain = 2

Sequence of Tyrosine-protein phosphatase non-receptor type substrate 1 (Homo sapiens) + Leukocyte surface antigen CD47 (Homo sapiens) (P78324 whole entry, looked up): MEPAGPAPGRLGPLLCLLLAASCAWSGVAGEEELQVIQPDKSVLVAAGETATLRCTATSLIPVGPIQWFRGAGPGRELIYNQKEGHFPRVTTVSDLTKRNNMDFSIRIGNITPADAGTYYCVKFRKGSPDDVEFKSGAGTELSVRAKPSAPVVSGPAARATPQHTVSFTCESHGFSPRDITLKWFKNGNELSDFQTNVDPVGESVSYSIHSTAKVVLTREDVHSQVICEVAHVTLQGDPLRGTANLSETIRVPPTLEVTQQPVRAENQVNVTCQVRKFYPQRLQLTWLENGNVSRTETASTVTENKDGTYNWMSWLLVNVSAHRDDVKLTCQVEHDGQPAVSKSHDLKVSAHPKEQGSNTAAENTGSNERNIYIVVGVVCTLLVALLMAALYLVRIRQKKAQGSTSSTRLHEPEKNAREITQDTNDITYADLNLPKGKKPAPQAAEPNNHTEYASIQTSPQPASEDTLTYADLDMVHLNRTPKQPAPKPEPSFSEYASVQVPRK
Sequence of Tyrosine-protein phosphatase non-receptor type substrate 1 (Homo sapiens) + Leukocyte surface antigen CD47 (Homo sapiens) (Q08722 whole entry, looked up): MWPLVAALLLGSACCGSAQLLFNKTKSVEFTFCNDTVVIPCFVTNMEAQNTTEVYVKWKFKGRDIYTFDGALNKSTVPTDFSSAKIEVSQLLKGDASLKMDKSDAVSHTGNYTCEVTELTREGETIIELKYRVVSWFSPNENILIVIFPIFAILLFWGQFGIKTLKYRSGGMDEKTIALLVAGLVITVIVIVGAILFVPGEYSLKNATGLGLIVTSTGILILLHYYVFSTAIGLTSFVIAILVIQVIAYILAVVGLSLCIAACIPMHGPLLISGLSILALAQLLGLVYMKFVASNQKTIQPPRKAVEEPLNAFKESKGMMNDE

For NC(=O)c1cccc(N)c1, which outcome is on record?
Its outcome is “inactive”.

CC(=O)[C@H]1CC[C@H]2[C@@H]3CCC4=CC(=O)CC[C@]4(C)[C@H]3CC[C@]12C was tested. Which outcome did it give?
The outcome was “inactive”.

With CNS(=O)(=O)CCc1ccc2[nH]cc(C3CCN(C)CC3)c2c1 as the molecule, how does the outcome read?
Its outcome is “inactive”.

How did the outcome turn out when CCN1CCCC1CNC(=O)c1cc(S(N)(=O)=O)ccc1OC (configuration not stated) was run?
The outcome was “inactive”.

For COc1cc2nc(N3CCCN(C)CC3)nc(NC3CCN(Cc4ccccc4)CC3)c2cc1OC, which outcome is on record?
The outcome was “inactive”.

With CC1CC2C3CCC4=CC(=O)C=C[C@]4(C)[C@@]3(F)[C@@H](O)C[C@]2(C)[C@@]1(O)C(=O)CO (some centres not stated) as the molecule, how does the outcome read?
The outcome was “inactive”.

With CC1=C(C(=O)O)N2C(=O)[C@@H](NC(=O)C(N)c3ccccc3)[C@H]2SC1 (some centres not stated) as the molecule, how does the outcome read?
The outcome was “inactive”.

How did the outcome turn out when COc1cc2ncnc(Nc3cccc(Cl)c3)c2cc1OC was run?
Its outcome is “inactive”.

For N[C@@H](Cc1ccc(O)c(O)c1)C(=O)O, which outcome is on record?
The outcome was “inactive”.

Which outcome does the source give for Nc1nc(N)c2nc(CNc3ccc(C(=O)NC(CCC(=O)O)C(=O)O)cc3)cnc2n1 (configuration not stated) here?
Its outcome is “inactive”.

Which outcome does the source give for CCCCS(=N)(=O)CCC(N)C(=O)O (configuration not stated) here?
The outcome was “inactive”.

For CCN(CC)CCn1c(=O)c(Cc2ccc(OC)cc2)nc2ccccc21, which outcome is on record?
Its outcome is “inactive”.

With Cc1ccc(S(=O)(=O)N[C@@H](Cc2ccccc2)C(=O)CCl)cc1 as the molecule, how does the outcome read?
Its outcome is “inactive”.

NC(=O)c1ccc2[nH]ccc2c1 was tested. Which outcome did it give?
Its outcome is “inactive”.

How did the outcome turn out when OCc1ccc(-c2nn(Cc3ccccc3)c3ccccc23)o1 was run?
Its outcome is “inactive”.

How did the outcome turn out when O=C(O)C1CCCN(CCC=C(c2ccccc2)c2ccccc2)C1 (configuration not stated) was run?
The outcome was “inactive”.

CC(C)NCC(O)c1ccc(NS(C)(=O)=O)cc1 (configuration not stated) was tested. Which outcome did it give?
Its outcome is “inactive”.

From PubChem BioAssay (NCATS)
